# Active and inactive are the calls of the source. The rule behind the calls is not given here.
# Experiment: Counterscreen for Identifying a Potential Treatment of Ataxia-Telangiectasia: SAR for Probe
# Conditions: cell-free AlphaLISA pKAP1 detection artifact counterscreen; series mostly up to 154 µM; activity change: at the top concentration
# Excerpt: NIH Chemical Genomics Center [NCGC] NIH Molecular Libraries Probe Centers Network [MLPCN] MLPCN Grant: MH089030-01 Assay Submitter (PI): Wei Zheng and Yosef Shiloh Ataxia-telangiectasia (A-T) is a devastating and progressive disease for which, there is no cure. Although A-T is a multisystem disease, it is stereotyped characterized by its neurological symptoms such as truncal ataxia, due to cerebellar cortical degeneration of the Purkinje and granule cells. Other symptoms of A-T are telangiectasias (dilated blood vessels), primary immunodeficiency, marked sensitivity to ionizing radiation (IR), chromosomal instability and predisposition to cancer. The underlying genetic cause of A-T is null mutations in the ATM (A-T mutated) gene. ATM is a nuclear serine/threonine kinase that functions as a master regulator of the cellular responses to double strand breaks (DSBs) in the DNA. Upon activation by DSBs, ATM phosphorylates a plethora of downstream targets, including KAP-1 on Ser82452. […] To screen for small molecules that will compensate for the loss of ATM in cells derived from A-T patients, we monitored KAP-1 phosphorylation as a readout for ATM-like activity using an AlphaLISA assay.
# qHTS Assay Protocol: 1. […] Readout, EnVision, EnVision plate reader. […] EnVision protocol for 1536-well AlphaScreen read (30ms excitation, 100ms read), about 10 min/plate. […]
row,Structure (SMILES),activity change
1,CC(=O)c1c(O)c(C)c(O)c(Cc2c(O)c3c(c(C(=O)/C=C/c4ccccc4)c2O)OC(C)(C)C=C3)c1O,13.5% (inactive)
